# Results taken from PubChem BioAssay AID624417 (National Center for Advancing Translational Sciences (NCATS), 2012).
# In all, about 410,000 compounds went through this assay and about 6,400 (1.6%) were called active. Not shown: some 20% with an inconclusive outcome. Only a selection was taken, and actives are over-represented in it overall. Values without a mark were called inactive. Calls come from the whole dose curve; as a rule, active = well fitted inhibition curve with a large enough effect; inconclusive = small, poorly fitted or top-dose-only effect; inactive = no such curve, though single readings can be large or run the other way.
# Biological target: Glucagon-like peptide 1 receptor (Homo sapiens) (UniProt P43220)
# Test: qHTS of GLP-1 Receptor Inverse Agonists (Inhibition Mode); note: nearly all actives have a fitted effect of over 55% in size
# Conditions: HEK293 GLP-1R CRE-luciferase, luminescence, 24 h, GLP-1R form is constitutively active; series mostly up to 38.3 µM; activity change, negative = inhibition: at the top concentration
# Method in brief: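 Using stably transfected HEK293 (constitutively active GLP-1R, cAMP-luciferase reporter), compounds were incubated 24 hr and luciferase measured by luminescence.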
# % is set by controls: 0 for no effect and ±100 for the full control effect; potency is the fitted concentration of half-maximal effect.
# Chain of Glucagon-like peptide 1 receptor (Homo sapiens) (P43220 whole entry, looked up): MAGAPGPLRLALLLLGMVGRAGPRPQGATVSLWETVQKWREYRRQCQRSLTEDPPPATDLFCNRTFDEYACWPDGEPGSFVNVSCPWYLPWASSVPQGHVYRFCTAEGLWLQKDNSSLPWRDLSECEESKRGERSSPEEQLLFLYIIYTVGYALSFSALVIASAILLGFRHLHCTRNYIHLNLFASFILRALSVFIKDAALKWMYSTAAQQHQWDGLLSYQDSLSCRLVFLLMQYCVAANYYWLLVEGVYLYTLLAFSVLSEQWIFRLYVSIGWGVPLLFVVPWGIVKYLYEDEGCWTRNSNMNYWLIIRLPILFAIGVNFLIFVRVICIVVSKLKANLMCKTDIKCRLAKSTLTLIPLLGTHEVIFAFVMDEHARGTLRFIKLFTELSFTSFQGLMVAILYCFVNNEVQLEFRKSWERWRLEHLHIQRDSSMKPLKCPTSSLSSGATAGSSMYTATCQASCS
SMILES,"activity change, negative = inhibition",Potency
NS(=O)(=O)c1ccc(CNC(=O)c2cccc(S(=O)(=O)N3CCc4ccccc43)c2)cc1,-4.07%,–
O=C(NCC(O)c1nc2ccccc2[nH]1)c1ccc(Br)cc1 (stereo not given),16.8%,–
OC[C@@H]1CN(Cc2ccc3c(c2)OCO3)C[C@H](n2cnc3c(NCc4ccco4)ncnc32)O1,-8.25%,–
COCCNc1ncnc2c1ncn2[C@H]1CN(Cc2ccc(OC)cc2)C[C@@H](CO)O1,17.4%,–
O=C(CCN1C(=O)/C(=C/c2cccs2)SC1=S)NNC(=O)c1cccc(O)c1,-10.3% [at 7.66 µM],–
CCCNC(=O)C1(C)CCCN(Cc2c(C)nn(-c3ccccc3)c2C)C1 (stereo not given),-17.1%,–
Cc1ccc([C@H]2N[C@]3(CCCN(Cc4ccccc4)C3=O)[C@H]3C(=O)N(Cc4ccccc4)C(=O)[C@@H]23)cc1,-28.2%,–
Cc1ccc(C)c(NS(=O)(=O)c2ccc(OCC(=O)NCc3cccnc3)cc2)c1,-11.7%,–
CC1CCCN(CC(O)COCc2ccccc2)C1 (stereo not given),-6.19%,–
COCCCN1C(=O)C(CC(=O)NCc2cccs2)CC(C(=O)N2CCOCC2)=C1C (stereo not given),5%,–
CCCCNC(=O)C[C@@H]1C[C@@]2(C(=O)OC)CC(C)(C)CC=C2N(Cc2ccco2)C1=O,-13.8%,–
Cc1cccc(CN2CCN(C3CN(Cc4ccccc4)S(=O)(=O)C3)CC2)c1 (stereo not given),-17.1%,–
COc1ncnc2c1ncn2CCCNCCN1CCOCC1,6.67%,–
O=C(CC(c1ccccc1)c1cc(Cl)ccc1O)NCCN1CCOCC1 (stereo not given),-15.9%,–
CC1CCc2c(nc3ncnn3c2Nc2ccc(OC(F)(F)F)cc2)C1 (stereo not given),–,11.2 µM (active)
O=C(CN1CCN(Cc2ccc(Cl)cc2)C1=O)NCc1ccc(F)cc1,-5.81%,–
Cc1ccccc1NC(=O)Cc1nc(COC(=O)CNC(=O)c2ccc(Cl)cc2Cl)cs1,4.36%,–
Cc1ccccc1NC(=O)CNc1ccccc1N1CCCCC1,–,7.94 µM (active)
O=C(c1nnc(-c2ccc(Cl)cc2)o1)C1CCCC1,12.1%,–
O=C(CN1CCCCCC1)Nc1ccc(Br)cc1[N+](=O)[O-],-24.9%,–

SMILES,"activity change, negative = inhibition",Potency
c1ccc2cc3c(NCCN4CCOCC4)ccnc3cc2c1,–,10 µM (active)
OC[C@@H]1CN(Cc2ccc(-c3ccccc3)cc2)C[C@H](n2cnc3c(NC4CCCC4)ncnc32)O1,–,8.91 µM (active)
COc1ccccc1Cc1c(-c2ccc(Cl)cc2)nc2c3ccccc3ccn12,10.4%,–
Cc1[nH]c2ccccc2c1C(=O)CSCC(=O)O,-8.74%,–
CC(C)C1CCN(C(=O)C2CCC(=O)N(C3CCCCCC3)C2)CC1 (stereo not given),4.55%,–
O=C(Nc1ccc(F)cc1)c1ccc(S(=O)(=O)NCc2cccnc2)cc1,-6.58%,–
COc1ccc(-c2cn3cccnc3n2)cc1,20.6%,–
Brc1ccc2nc(-c3ccccc3)c(Cc3ccccc3)n2c1,-4.19%,–
Cc1cc2oc(=O)cc(CN(C)Cc3ccccc3)c2cc1Cl,-22.1%,–
C[C@H](CO)N1C[C@H](C)[C@@H](CN(C)S(=O)(=O)c2ccc(F)cc2)OCc2cnnn2CCCC1=O,-1.3%,–
COc1cccc(C(NC(C)=O)c2nc(-c3ccccc3OC)cs2)c1 (stereo not given),-12.1%,–
O=C(NCCc1csc(-c2ccccc2)n1)c1ccccc1F,-18.6%,–
CC(C)(O)C1=C[N+](=O)CC=C1,4.83%,–
O=C(CNS(=O)(=O)c1cccc(C(F)(F)F)c1)Nc1ccccc1F,-16.9%,–
CCOCCCNCc1ccc(OCc2ccc(F)cc2)c(OC)c1,–,1.12 µM (active)
CC(=O)Nc1cc(-c2ccc(N3CCN(C)CC3)cc2)cn2c(-c3cccc(C(=O)N(C)C)c3)cnc12,14.6%,–
Cc1ccc(C(=O)NC(=S)NCCN2CCOCC2)cc1,16%,–
COc1cccc(C2c3[nH]c4ccccc4c3CCN2Cc2cccc(C)n2)c1 (stereo not given),–,11.2 µM (active)
COc1ccc(CNC(=O)c2ccc(-c3cccnc3)c3ccoc23)cc1OC,24.1%,–
CC1(C(=O)NS(=O)(=O)c2ccc(C#N)cc2)CCN1C(=O)CC1CCCC1 (stereo not given),13.2%,–

SMILES,"activity change, negative = inhibition",Potency
CC1(C)CC(=O)C=C(c2ccc(COC(=O)c3cc(F)cc(F)c3)cc2)C1=O,-15.2%,–
CCN1C(=O)[C@H]2[C@@H](c3ccccc3)N[C@]3(CCCN(Cc4ccc(C)cc4)C3=O)[C@H]2C1=O,13.6%,–
C[C@H]1CN([C@@H](C)CO)C(=O)CCCn2cc(nn2)CO[C@@H]1CN(C)S(=O)(=O)c1cccs1,15.3%,–
O=S(=O)(Cc1ccccc1)c1nc2ccccc2n1Cc1ccccn1,0.0124% [at 7.66 µM],–
CCc1noc(C)c1C(=O)Oc1ccc(N(C)S(=O)(=O)c2ccc(C)c(C)c2)cc1,–,12.6 µM (active)
CC1=C(C(=O)N2CCOCC2)CC(CC(=O)NCCCN(C)C)C(=O)N1Cc1ccc(C(C)(C)C)cc1 (stereo not given),23%,–
Cc1nccn1-c1ccc(NC(=O)[C@H]2O[C@@H](n3cnc4c(N)ncnc43)[C@H](O)[C@@H]2O)cc1,32.2%,–
O=C(NC1CCCCC1)C1CCCN(S(=O)(=O)c2ccc(Br)s2)C1 (stereo not given),12.5%,–
COc1ccccc1-c1n[nH]nc1C1=CC(=O)CC(C)(C)C1,-11.7%,–
CCOC(=O)[C@]12CCCC=C1N(CCC1=CCCCC1)C(=O)[C@H](CC(=O)N1CCOCC1)C2,-8.43%,–
O=CNc1cc(-c2ccc(C(=O)N3CCOCC3)cc2)cn2c(-c3ccc(F)cc3)cnc12,-5.23%,–
CCCCC(O)C1=C[N+](=O)CC=C1 (stereo not given),17.7%,–
COc1ccc(OC)c(C(O)c2ncc(-c3cccc(C(F)(F)F)c3)[nH]2)c1 (stereo not given),-14.7%,–
N#C/C(=C(/O)COC(=O)COc1ccc(Cl)cc1)c1nc2ccccc2[nH]1,–,10 µM (active)
Cc1cc(Br)cn2c(Cc3cccc(F)c3)c(-c3cccc(Br)c3)nc12,-29.4%,–
CC(=O)NCC(=O)N1CCCC(C(=O)c2ccc3c4c(cccc24)CC3)C1 (stereo not given),8.71%,–
O=C(NCc1ccc(F)cc1F)[C@@H]1CCCN1C(=O)[C@@H]1CCCN1C(=O)c1cccc(Cl)c1,23.8%,–
Cc1cccc(C)c1N1CCN(S(=O)(=O)N2CCCCC2)CC1,–,10 µM (active)
CCc1oc(-c2ccc(OC)cc2)c(C(=O)OCCCCCO)c1C(C)OCCO (stereo not given),6.05%,–
COc1ccc(C(=O)NCCCN2CCOCC2)cc1Br,3.74%,–
